Results filed as inconclusive are left out. Calls of active or inactive are those of the source. Calls come from the whole dose curve; as a rule, active = well fitted activation curve with a large enough effect; inconclusive = small, poorly fitted or top-dose-only effect; inactive = no such curve, though single readings can be large or run the other way.
Test: qHTS Assay for Agonists of the Relaxin Receptor RXFP1: V1B Hit Validation;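 note: counter-screen in HEK293 cells expressing V1B rather than RXFP1 for selectivity; nearly all actives have a fitted effect of over 65% in size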;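 for activation: cAMP accumulation with PDE4 inhibitor Ro 20-1724 present during compound exposure; 0% = buffer alone basal and 100% = 29 nM porcine relaxin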
Details: HEK293 V1B cells, cAMP TR-FRET, 30 min; series mostly up to 115 µM; activation: at the top concentration
Method in brief: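 HEK293 cells expressing V1B, 2000/well, treated 30 min at 37C with compound plus PDE4 inhibitor Ro 20174; cAMP by HTRF TR-FRET (665/615 nm). Normalized to buffer and 29 nM porcine relaxin; EC50 from Hill fit.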
Potency is the fitted concentration of half-maximal effect.

SMILES | activation | Potency
COC(=O)c1c(N2C(=O)CC(Sc3ncccc3C(=O)O)C2=O)sc(C)c1C (stereo not drawn) | -11.8% (inactive) | –
CCOC(=O)N1CCN(S(=O)(=O)c2c(C)nc3scc(C)n3c2=O)CC1 | – | 24.5 µM (active)
O=C(O)c1cc(-c2ccco2)nc2ccc(Br)cc12 | – | 19.4 µM (active)
NCCNC(=O)Cc1ccc(NC(=O)Cc2ccc(Nc3ncnc4c3ncn4[C@@H]3O[C@H](CO)[C@@H](O)[C@H]3O)cc2)cc1 | – | 2.75 µM (active)
Cc1cccc(NC(=O)c2ccccc2NC(=O)C2CCCCC2)c1C | -3.76% [at 127 µM] (inactive) | –
CC(=O)C1C(c2ccccc2)c2c(noc2C)CC1(C)O (stereo not drawn) | -3.38% (inactive) | –
CCN(CC)CCCN1C=C2C(=O)C(C)(OC(=O)C3CCCC3)C(=O)C=C2C=C1c1ccsc1 (stereo not drawn) | -2.67% (inactive) | –
COC(=O)Cn1cnc2c(C#N)c3n(c2c1=O)CCCC3 | – | 21.9 µM (active)
CCNc1nc(NCC)nc(N(C)/N=C/c2ccco2)n1 | 2.96% (inactive) | –
COC(=O)Cn1cnc2c(C#N)c3n(c2c1=O)CCCCC3 | – | 13.8 µM (active)
COc1ccc(-n2nnc3c(=O)n(CC(=O)NCC4CCCO4)cnc32)cc1 (stereo not drawn) | – | 9.74 µM (active)
COC(=O)c1cc(CN2C(=O)c3ccccc3C2=O)c(O)c([N+](=O)[O-])c1 | – | 30.9 µM (active)
CCN(CC)S(=O)(=O)c1ccc2c(c1)N(CC(=O)Nc1cccnc1Cl)C(=O)CO2 | – | 17.3 µM (active)
CC1CCCCN1C(=O)c1ccccc1NC(=O)c1ccco1 (stereo not drawn) | 4.49% [at 127 µM] (inactive) | –
O=C(Nc1cccc(C(F)(F)F)c1)c1ccccc1NC(=O)C1CCCCC1 | – | inactive
Cn1c(=O)c2sccc2n2c(CCCC(=O)NCc3ccco3)nnc12 | – | 34.6 µM (active)
O=c1oc2cc(O)c(Cl)cc2c2ccccc12 | – | 6.9 µM (active)
C=CCNc1ncnc2c1ncn2C1OC(CO)C(O)C1O (stereo not drawn) | -32.1% (inactive) | –
COc1ccc(OC)c(CNC(=O)C2CCN(C(=O)N(C)C)CC2)c1 | -3.57% (inactive) | –

SMILES | activation | Potency
CCC(Sc1ccc2nnc(-c3cccnc3)n2n1)C(=O)O (stereo not drawn) | – | 17.3 µM (active)
CCOc1ccc(NC(=O)CSc2ccc3nnc(-c4cccnc4)n3n2)cc1 | – | 38.9 µM (active)
Cc1nc2scc(C)n2c(=O)c1S(=O)(=O)N1CCN(c2ccccn2)CC1 | – | 30.9 µM (active)
CC(C)n1cnc2c(N(C)c3cccc(Cl)c3)nc(N(CCO)CCO)nc21 | -3.24% (inactive) | –
COc1ccccc1NC(=O)CCCc1nnc2n(C)c(=O)c3sccc3n12 | – | 13.8 µM (active)
Cc1cccc(NC(=O)c2ccccc2NC(=O)c2ccco2)c1 | 5.32% [at 127 µM] (inactive) | –
O=C(CCc1nnc2ccc(N3CCC4(CC3)OCCO4)nn12)NCc1ccc(F)cc1 | – | 38.9 µM (active)
CCC(Sc1ccc2nnc(-c3cccnc3)n2n1)C(=O)OC (stereo not drawn) | – | 19.4 µM (active)
Cc1cc(NC(=O)c2ccccc2F)nc2c1c(=O)oc1ccccc12 | – | 21.8 µM (active)
c1ccc(COn2nnc3ccccc32)c(COn2nnc3ccccc32)c1 | 7.79% [at 44.9 µM] (inactive) | –
CCC1(C)Cc2c(sc3c2c2ncnn2c2nnc(SCC(=O)NCc4ccco4)n32)CO1 (stereo not drawn) | – | 13.8 µM (active)
CN(C)c1ccc(C(=S)N2CCN(S(=O)(=O)c3ccccc3)CC2)cc1 | 4.97% (inactive) | –
C=CCOc1c(Cl)cc(CNc2ccc(N(C)C)cc2)cc1OC | -0.719% (inactive) | –
O=C(O)c1ccc(N2C(=O)c3cccc4cccc(c34)C2=O)cc1 | – | 74.9 µM (active)
COc1ccc(CN2C(=O)c3cccnc3C2=O)cc1S(=O)(=O)NC1CCCCC1 | – | 34.6 µM (active)
Cn1c(=O)c2c(ncn2CC(=O)N/N=C/c2cn[nH]c2-c2ccc(F)cc2)n(C)c1=O | – | 21.8 µM (active)
CCOC(=O)c1cc2c(=O)n3ccccc3nc2n(Cc2ccco2)c1=NC(=O)c1ccccc1OCC | – | 38.9 µM (active)
CN(C)c1ccc(NC(=O)C2C3C=CC(C3)C2C(=O)O)cc1 (stereo not drawn) | -1.47% (inactive) | –
CCc1cc2cc3c(cc2nc1SCC(=O)Nc1nccs1)OCO3 | – | 19.4 µM (active)
